# M1 antag: antagonists of human M1 muscarinic receptor; inhibition, % at 3 µM; P11229; 360,000 tested, 1.3% active; CHO-K1 hM1, Fluo-8 calcium fluorescence, ACh EC80 antagonist;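 active = percent inhibition above its own plate's cutoff, namely the mean of that plate's compound wells plus 3 SD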;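 note: peak over basal fluorescence ratio during 140 s after agonist addition; 0% = ACh EC80 plus DMSO and 100% = DMSO alone without agonist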
# Target sequence (P11229 whole entry, looked up): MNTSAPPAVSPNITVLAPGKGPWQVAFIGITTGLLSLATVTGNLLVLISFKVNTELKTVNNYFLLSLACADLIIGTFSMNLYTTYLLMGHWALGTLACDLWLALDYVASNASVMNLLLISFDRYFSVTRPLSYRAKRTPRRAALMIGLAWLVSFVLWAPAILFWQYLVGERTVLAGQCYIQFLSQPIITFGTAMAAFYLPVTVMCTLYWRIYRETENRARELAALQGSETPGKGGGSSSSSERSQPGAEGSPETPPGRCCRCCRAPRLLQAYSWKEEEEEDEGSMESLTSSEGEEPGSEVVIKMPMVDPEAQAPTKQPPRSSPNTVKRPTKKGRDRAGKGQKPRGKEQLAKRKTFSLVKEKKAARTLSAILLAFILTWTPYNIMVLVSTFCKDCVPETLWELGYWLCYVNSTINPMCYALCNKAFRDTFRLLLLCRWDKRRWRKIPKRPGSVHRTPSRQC
# CHRM4 antagonist: CHRM4 antagonism in calcium assay; P08173; CHO-hM4 cells, ACh EC80, Fluo-8 calcium fluorescence; inhibition, % at 3 µM; 360,000 tested, 0.73% active;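 active = inhibition above its plate's cutoff, the mean inhibition of sample wells plus 3 SD, cut at about 27% in these data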;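 note: 0% = acetylcholine EC80 with DMSO and 100% = DMSO without agonist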
# M4 ag: CHRM4 agonism in calcium assay; CHO-K1 hM4/Gqi5, Fluo-8 calcium fluorescence; vehicle 0%, full acetylcholine response 100%; AID 624127; activation, % at 3 µM; 360,000 tested, 0.14% active; P08173;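 active = activation above the run mean over all test wells plus 3 SD, cut at about 32% in these data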;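 note: peak over basal fluorescence ratio per well then scaled between controls; 0% = DMSO wells and 100% = acetylcholine at EC100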
# M1 ag: human M1 muscarinic receptor agonism. P11229. 360,000 tested, 0.33% active. CHO-K1 hM1, Fluo-8 calcium fluorescence, agonist mode; 0% DMSO, 100% acetylcholine EC100. activation, % at 3 µM;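 active = activation above the run's mean compound activation plus 3 SD, cut at about 16% in these data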;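 note: peak over basal fluorescence ratio within a 140 s kinetic read after compound addition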
# CHRM4 PAM: CHRM4 positive allosteric modulation. CHO-K1 hM4/Gqi5, Fluo-8 calcium fluorescence, ACh EC20; 0% = ACh EC20, 100% = maximal ACh. activation, % at 3 µM. 360,000 tested, 0.4% active;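 active = activation above its plate's cutoff, the mean activation of sample wells plus 3 SD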
# CHRM1 PAM: human CHRM1 positive allosteric modulation; P11229; CHO-K1 hM1, Fluo-8 calcium fluorescence, ACh EC20; 0% = ACh EC20, 100% = maximal ACh; activation, % at 3 µM; 360,000 tested, 0.088% active; AID 588819; in the data active = activation above about 19%, passing the limit was not always enough
# * hit, by the source's call. This is a sample that favours compounds with a hit; in the whole collection about 2.2% have one here.
SMILES,M1 antag,CHRM4 antagonist,M4 ag,M1 ag,CHRM4 PAM,CHRM1 PAM
CCN(CC)CCSc1nnc(Nc2ccccc2)n1-c1ccccc1,95.6*,20.2,-1.1,-14.4,-17.8,-36.2
Cc1ccc2c(CC(=O)NCc3ccco3)coc2c1C,-28.4,1.9,0.1,-6.3,3.7,2.8
O=C(CSc1ccc(-c2cccs2)nn1)Nc1ccccc1,-10.9,-9.5,5.0,-5.0,-8.2,4.9
COCCNc1nnc(SCC(=O)NC(=O)c2ccc(Cl)cc2)s1,-0.5,-2.4,-0.7,-1.0,1.9,1.4
O=C(OCn1ncc(Br)c(Br)c1=O)c1ccccc1Cl,-3.2,24.2,-0.1,-3.0,6.8,4.0
OC(CN1CCCCCC1)CN(c1ccccc1)c1ccccc1 (configuration not stated),38.5*,13.2,5.1,-8.2,-11.2,-26.2
CCCCCCCCN1C(=O)C(O)=C(C(C)=O)C1c1ccccn1 (configuration not stated),2.1,-6.7,-0.4,-2.4,2.1,-0.8
Cc1cc(C(=O)CN2C(=O)NC(CC(C)C)C2=O)c(C)n1C1CC1 (configuration not stated),-4.0,-2.2,10.2,-0.9,-1.4,2.0
Cc1nc(CS(=O)(=O)c2ccccc2)cc(Sc2ccc(Cl)cc2)n1,-7.1,-5.2,2.2,-2.2,-3.1,5.3
Cc1cc(NC(=O)c2cc([N+](=O)[O-])cc([N+](=O)[O-])c2)no1,-18.9,2.5,2.0,1.0,14.6*,10.5
Cc1ccc(NC(=O)CN2CCN(C(=O)c3ccco3)CC2)cc1,-8.1,-2.5,1.8,-5.8,6.7,3.2
CCOC(=O)c1ccccc1NC(=O)CSc1nnnn1C,-21.5,-0.1,0.3,-0.6,18.9*,8.6
Cc1cc(N=NC(=O)c2ccccc2)ccc1O,1.9,0.0,0.8,-3.9,-1.4,0.4
CSc1ccc(CN2CCN(C3CCCC3)C(CCO)C2)cc1 (configuration not stated),60.1*,57.3*,1.8,-8.6,-26.7,-25.7
Cc1ccc(S(=O)(=O)N2CCC(c3nnc(SCCN4CCCC4)n3C)CC2)cc1,25.6*,11.4,-0.1,-10.8,-10.5,-22.5
CCN(C(=O)c1ccc(S(=O)(=O)N2CCCC2)cc1)C1CCS(=O)(=O)C1 (configuration not stated),5.2,2.3,1.7,-7.2,7.5,-3.5
CCCCc1ccc(NS(=O)(=O)c2c(C)n(C)c(=O)n(C)c2=O)cc1,-1.8,-4.0,4.3,-7.7,-0.1,-2.8
O=C(Nc1nc2ccccc2n1CCN1CCOCC1)c1ccc(COc2ccccc2Br)o1,4.8,43.1*,8.3,-6.9,-8.0,-2.3
Cc1[nH]c2c(C)cccc2c1CCNC(=O)c1ccc2c(c1[N+](=O)[O-])C(=O)c1ccccc1C2=O,9.8,29.3*,2.4,-4.1,-10.1,-0.4
CCN1CCC2(CC1)N=C(c1ccc(F)cc1)C(=S)N2,38.6*,-4.5,1.5,-7.8,-3.1,-22.4
Cc1ccc(O)c(C(=O)c2cnc(/N=C(\N)N(C)C)nc2)c1,6.5,38.4*,1.6,-14.4,-21.0,-15.1
O=C(C[n+]1cc(-c2ccccc2)n2c1CCC2)N1c2ccccc2Sc2ccccc21,98.7*,64.3*,0.0,-8.0,-18.9,-26.4
Cn1nnnc1SCc1ccc(C(=O)Nc2ccccc2F)cc1,0.1,10.9,1.7,-3.2,2.1,6.3
C[C@H](NC(=O)c1nc[nH]c1C(=O)NCC(=O)OCc1ccccc1)c1ccccc1,31.4*,28.2*,24.1,-1.5,-14.5,-18.5
Cc1c(CNC(=O)C2CCC(=O)N(CCc3ccccc3)C2)cnn1C (configuration not stated),-3.0,-3.0,-0.1,3.1,20.5*,16.9
SMILES,M1 antag,CHRM4 antagonist,M4 ag,M1 ag,CHRM4 PAM,CHRM1 PAM
COc1ccc(N2CCN(c3oc(-c4ccc(OC)c(OC)c4)nc3C#N)CC2)cc1,-10.2,9.2,0.7,-1.2,3.3,7.9
O=C(Oc1oc(-c2ccco2)nc1C=Nc1ccccc1)c1ccco1,-15.3,9.1,-0.2,-2.2,1.5,-0.1
O=C(CN1CCCCC1)N1c2ccccc2CCc2ccccc21,93.4*,76.6*,0.8,-4.3,-22.4,-21.1
CCCCOc1ccc(Br)cc1CSC(=N)N,26.3*,26.4*,9.5,-1.2,-10.4,-18.1
CN(c1ccccc1)S(=O)(=O)c1cccc(NC(=O)COc2cccc([N+](=O)[O-])c2)c1,13.0,12.9,26.5,-2.8,-8.8,-10.3
COc1ccc(OCC(=O)Nc2ccc(N3CCN(C(=O)c4ccco4)CC3)cc2)cc1,3.0,-6.2,9.0,0.9,-4.8,5.5
COc1ccc(NC(=S)NCCSc2ccc(C)cc2)c(OC)c1,-13.6,-3.7,4.8,-5.4,-9.4,-7.3
CCC(C)(C)c1ccc(OCCCC[n+]2cccc(C)c2)c(C(C)(C)CC)c1,25.3*,47.1*,1.6,6.9,-16.5,-25.7
CC1CCCCC1NC1=NCCS1 (configuration not stated),1.8,1.7,0.3,-3.5,-0.6,-0.5
O=C(Nc1cccc(NC(=O)c2ccc(-c3cccc(Br)c3)o2)c1)c1ccco1,26.5,33.5*,11.7,-2.5,-16.5,-8.8
CCOc1ccc(C(C)=O)cc1CSC(=N)N,-2.6,-5.2,-0.1,-13.7,0.1,8.4
OC(c1cc(-c2cccc(Cl)c2)nc2ccccc12)C1CCCCN1 (configuration not stated),5.1,37.0*,22.8,12.1,10.9,3.2
CC(=O)N1CCN(C(=O)COC(=O)COc2c(C)cc(C)cc2C)CC1,-4.2,-4.1,1.0,-5.1,10.6,7.3
COc1ccc(NC(=O)N(Cc2ccc(C)cc2)Cc2ccccn2)c(OC)c1,-22.0,-31.5,4.7,-4.5,4.0,13.6
CN(C)Cc1ccccc1Sc1ccc(O)cc1O,-12.0,0.6,2.3,18.3*,3.1,3.4
CN(C)CCCN(Cc1ccccc1)C(=S)Nc1cccc(C(F)(F)F)c1,6.8,3.2,5.9,-5.9,-7.1,-4.6
Nc1ccc(S(=O)(=O)NCC2CCCCO2)cc1 (configuration not stated),-21.0,8.1,0.8,-0.3,2.4,13.1
O=C(N/N=C/CCc1ccccc1)c1ccc(CN2c3cccc4cccc(c34)S2(=O)=O)cc1,-11.1,5.8,3.5,21.0*,6.5,16.8
CCCC/C(O)=C1\C(=O)CC(C)(C)CC1=Nc1ccc(OC)cc1,3.5,30.5*,-3.0,-3.3,-16.8,4.7

# Source: PubChem BioAssay
